Screening data from PubChem BioAssay.
Shown are actives, neighbours in structure and some others; about 11% of the full set was active somewhere.
L3MBTL1 block – qHTS Assay for the Inhibitors of L3MBTL1; AlphaScreen L3MBTL1–H3K9me1 peptide binding; Potency, µM (doses to about 57.1 µM), for inactives: at the top dose activity, negative = inhibition, hits mostly inhibitors; actives 0.66% (n = 230,000); AID 485360, 2010; further: on the % scale 0 is the no-effect control and ±100 the full control effect; nearly all actives have a fitted effect of over 60% in size
Target sequence (Q9Y468 whole entry, looked up): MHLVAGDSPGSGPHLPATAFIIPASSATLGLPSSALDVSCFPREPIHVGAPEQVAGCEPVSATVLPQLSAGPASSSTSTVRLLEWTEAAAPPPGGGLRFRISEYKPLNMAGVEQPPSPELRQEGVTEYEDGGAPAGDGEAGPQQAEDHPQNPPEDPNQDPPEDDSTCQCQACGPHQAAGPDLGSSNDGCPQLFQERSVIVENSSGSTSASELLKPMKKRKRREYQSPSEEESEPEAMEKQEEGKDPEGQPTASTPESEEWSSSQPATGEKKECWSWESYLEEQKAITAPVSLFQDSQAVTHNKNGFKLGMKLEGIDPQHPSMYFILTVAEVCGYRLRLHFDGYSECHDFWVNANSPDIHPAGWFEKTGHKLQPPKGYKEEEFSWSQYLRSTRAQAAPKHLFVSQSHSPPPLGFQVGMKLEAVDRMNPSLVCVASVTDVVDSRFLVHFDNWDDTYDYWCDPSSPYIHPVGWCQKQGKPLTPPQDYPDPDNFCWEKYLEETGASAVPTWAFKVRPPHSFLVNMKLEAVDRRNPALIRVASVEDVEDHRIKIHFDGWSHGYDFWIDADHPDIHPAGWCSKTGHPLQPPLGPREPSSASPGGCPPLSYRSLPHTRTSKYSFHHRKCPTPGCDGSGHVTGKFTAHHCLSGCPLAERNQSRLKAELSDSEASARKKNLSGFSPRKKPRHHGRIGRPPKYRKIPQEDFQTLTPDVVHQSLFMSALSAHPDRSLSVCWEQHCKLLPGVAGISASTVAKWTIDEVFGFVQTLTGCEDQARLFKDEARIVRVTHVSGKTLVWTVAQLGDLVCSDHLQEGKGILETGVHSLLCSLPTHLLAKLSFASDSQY
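AlphaScreen proximity signal between nickel-chelate acceptor and streptavidin donor beads (final 10 ug/mL) reports binding of 50 nM L3MBTL1 to 75 nM biotin-H3 K9me1 peptide; complex incubated with compounds 30 min at room temperature; cefsulodin titration as control.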
HP1b chromo inh – HTS for Inhibitors of HP1-beta Chromodomain Interactions with Methylated Histone Tails; Chromobox protein homolog 1 (Homo sapiens), P83916; AID 540317, 2011; actives 0.56% (n = 390,000); Potency, µM (doses to about 114 µM), for the others: at the top dose activity change, negative = inhibition, hits mostly inhibitors; AlphaScreen HP1-beta / biotin-H3K9me3 peptide binding; further: nearly all actives have a fitted effect of over 70% in size
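HP1-beta protein (50 nM final) preincubated 30 min at room temperature with biotinylated H3(1-18)K9me3 peptide (50 nM) in PBS pH 7.4, 0.01% Tween-20, then compound added for 30 min. AlphaScreen streptavidin donor/nickel chelate acceptor beads (10 ug/mL final), 30 min dark, luminescence read.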
BAZ2B inh – qHTS Assay for Inhibitors of BAZ2B. AlphaScreen BAZ2B-H3K14Ac peptide displacement. Potency, µM (highest dose often 114 µM), for the others: at the highest dose activity change, negative = inhibition, hits mostly inhibitors. actives 4.4% (n = 360,000). AID 504333, 2011; further: on the % scale 0 is the no-effect control and ±100 the full control effect; nearly all actives have a fitted effect of over 60% in size
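Multi-concentration screen (max 110 uM) measuring displacement of acetylated histone H3 peptide from BAZ2B by AlphaScreen, using 50 nM protein, 50 nM peptide and 10 ug/mL streptavidin donor plus Ni-chelate acceptor beads.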
JMJD2A Tudor – qHTS Assay for Inhibitors of JMJD2A-Tudor Domain. AlphaScreen JMJD2A-Tudor / H3K4me3 peptide binding. Potency, µM (doses to about 114 µM), for inactives: at the top dose activity change, negative = inhibition, most hits filed as inhibitors. actives 4.4% (n = 390,000); further: on the % scale 0 is the no-effect control and ±100 the full control effect; nearly all actives have a fitted effect of over 50% in size
G9a inh – qHTS Assay for Inhibitors of Histone Lysine Methyltransferase G9a | G9a H3K9 monomethylation, AlphaScreen, 2 h | Histone-lysine N-methyltransferase EHMT2 (Homo sapiens), Q96KQ7 | actives 8.8% (n = 350,000) | Potency, µM (top dose mostly 102 µM), inactives show at the highest dose activity, negative = inhibition, hits mostly inhibitors; further: on the % scale 0 is the no-effect control and ±100 the full control effect; nearly all actives have a fitted effect of over 75% in size
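AlphaScreen read-out: biotin-H3K9 peptide (500 nM) methylation by 20 nM enzyme with 20 uM SAM, 2 h at room temperature after 15 min compound preincubation; anti-monomethyl H3K9 antibody plus donor/acceptor beads, 10 min dark.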
* marks the source's active call; other numbers are inactive results; u = inconclusive; x = no result shown; [ ] = dose if it differs, or a comment. The call rests on the fitted dose curve; in most records, active means well fitted inhibition curve with a large enough effect; inconclusive means small, poorly fitted or top-dose-only effect; inactive means no such curve, though single readings can be large or run the other way. Potency means the concentration at half of the fitted maximal effect.

SMILES | L3MBTL1 block | HP1b chromo inh | BAZ2B inh | JMJD2A Tudor | G9a inh
O=C(NCCN1CCCC1)c1ccc(Cn2c(=S)[nH]c3ccc(Br)cc3c2=O)cc1 | x | 12% | -19% | -32% | 50µM*
COCc1cc(C)nc(OCC(=O)N/N=C/c2ccc(-c3cc([N+](=O)[O-])ccc3Cl)o2)c1C#N | x | 48% | -8% | -4% | 22%[59 µM]
CN(C)c1ccc(/C=N/NC(=S)NCc2ccccc2)cc1 | u | 50µM* | u | 13µM* | u
COc1cccc(NC(=O)C(=O)NCCCn2ccnc2)c1 | -10% | 1% | 79µM* | -23% | -17%
O=C(NC1CC1)C1Nc2ccc(OC(F)(F)F)cc2C2C=CCC12 (centres undefined) | x | 38% | x | -17% | x
CCC(C(=O)O)N1C(=O)/C(=C/c2cccn2C)SC1=S (centres undefined) | -4% | -3% | u | -34% | u
COc1ccc(CNC(=O)CN2CCN(S(=O)(=O)c3ccccc3)CC2)cc1 | -2% | 36% | 11% | -10% | -2%[12.7 µM]
COc1ccc(C)cc1Nc1n[n+](C)c(-c2c3ccccc3cc3ccccc23)s1 | -17% | 48% | -17%[57.1 µM] | -20% | 45µM*
Cc1cc(C(C)(C)C)cc(C)c1Cn1c2[n+](c3ccc(C(F)(F)F)cc31)CCCCC2 | -2% | 3% | 1% | u | -47%
Cn1c(N)c(C(=O)COC(=O)Cc2ccc(Cl)c(Cl)c2)c(=O)n(C)c1=O | 4% | 26% | x | 89µM* | x
COc1ccc(Cl)cc1NC(=S)N(Cc1ccccc1C)CC1CCC(C(=O)O)CC1 (centres undefined) | x | 8% | 6% | -14% | 28µM*
COc1cc(/C=N/NC(=O)c2ccoc2C)ccc1O | 9% | 24% | 8% | 3% | 50µM*
Oc1ccc(CN2CCN(c3ccccc3)CC2)c2cccnc12 | 0% | 22% | u | -31% | 3.2µM*
CCCOc1ccc(CNC(=O)C(CC)n2nc(C)c3sc4ccccc4c3c2=O)cc1 (centres undefined) | x | 41% | -18% | -9% | -26%[59 µM]
CC(C)n1ncc2c(C(=O)N3CCN(c4ccccc4)CC3)cc(-c3ccccc3)nc21 | 1% | 1% | -33% | -26% | 28%[2.33 µM]
COc1ccc(C2c3sc(=O)[nH]c3SC3C(=O)N(c4ccccc4)C(=O)C32)cc1 (centres undefined) | -10% | -15% | u | u | 8.9µM*
CC1CN(C(=S)NC(=O)c2ccc(Cl)cc2)CC(C)O1 (centres undefined) | x | 24% | -21% | -17% | 45µM*
Cc1nn(C(C)C(=O)NNC(=S)Nc2ccc(Cl)cc2)c(C)c1[N+](=O)[O-] (centres undefined) | x | 3% | -5% | -22% | 8.9µM*
Cc1cccc(C)c1NC(=O)N1CCC(C(=O)c2ccc(F)cc2)CC1 | x | -18% | 0% | -9% | 39%
CC1CCCN(S(=O)(=O)c2ccc(C(=O)NC(C)c3ccccc3)cc2)C1 (centres undefined) | 3% | 15% | 2% | -16% | 18µM*
COc1ccc2[nH]c3c(=O)n(Cc4ccc(C(=O)N5CCC(C(N)=O)CC5)cc4)c(=S)[nH]c3c2c1 | 9% | u | u | 4µM* | 3.2µM*
CC(=O)c1cccc(NC(=O)Cn2nc(C(F)(F)F)c3c2CCC3)c1 | x | 38% | 1% | -7% | 5%[59 µM]
COc1ccc(C)cc1Nc1c2c(nc3ccccc13)CCC2 | x | u | -25% | u | -14%
Cc1ccc(NS(=O)(=O)c2ccc(-c3cc(C)no3)cc2)c(C)c1 | x | 45% | -2% | -6% | 1%[59 µM]
CC(=O)c1c(C)[nH]c(C(=O)Nc2cccc(S(=O)(=O)N(C)C)c2)c1C | -5% | 34% | -34% | -22% | 1%
SMILES | L3MBTL1 block | HP1b chromo inh | BAZ2B inh | JMJD2A Tudor | G9a inh
CCOC(=O)c1c(C)[nH]c(C)c1S(=O)(=O)NCC(=O)N1CCN(c2cccc(C)c2)C(C)C1 (centres undefined) | x | -16% | -16% | u | -27%[59 µM]
COc1ccc(NC(=O)/C=C/c2cc(Br)ccc2OC)cc1 | -8% | 24% | 1% | -14% | -48%[59 µM]
Cc1ccc(NC(=O)Cn2c(CCC(=O)O)ccc2-c2ccc(Cl)cc2)cc1 | x | 34% | u | -32% | u
Cn1c(Sc2ccc(C(=O)O)cc2[N+](=O)[O-])nnc1-c1ccccc1 | 13% | -2% | -13% | 28µM* | 1%[59 µM]
CCC(C)NC(=O)CSc1nnc(-c2ccc(C)cc2)c(-c2ccc(C)cc2)n1 (centres undefined) | x | 16% | -2% | -12% | -8%[59 µM]
CCc1ccc(NC(=O)Cn2c(=O)n(Cc3nc(C)no3)c(=O)c3cc4c(cc32)OCO4)cc1 | x | 32% | 0% | -10% | 9%[59 µM]
Cc1ccccc1CN1CCN(C(=O)c2cccc3ccccc23)CC1 | -1% | u | 56µM* | 25µM* | 20µM*
Cc1c(C#N)c(O)n(CCO)c(=O)c1N=Nc1ccc2c(c1)COC2=O | x | -18% | -18% | -34% | 50µM*
CCCn1c(N2CCN(CC(=O)c3c[nH]c4ccccc34)CC2)nc2c1c(=O)[nH]c(=O)n2C | 0% | 14% | 17% | 45µM* | u
Cc1cc(C)c2c(N)c(C(=O)c3ccc(Br)cc3)oc2n1 | 12% | 62% | -6% | 3% | 35µM*
COc1ccccc1CNC(=O)CCCn1c(=O)c2ccccc2n(Cc2ccc(C)cc2)c1=O | x | 16% | 2% | -12% | 10%[59 µM]
CC(C)NC(=O)c1ccc(CN2CCc3ccccc3C2)cc1 | -4% | 39% | -36% | -5% | u
COC(=O)C1CCN(C(c2ccccc2Cl)c2sc3nc(-c4ccco4)nn3c2O)CC1 (centres undefined) | x | 4% | -36% | -12% | -26%[59 µM]
CN(C)S(=O)(=O)c1cccc(NC(=S)NC(=O)c2ccco2)c1 | -12% | 18% | -6% | u | 40µM*
COc1ccc(/C=C\c2onc(C)c2S(=O)(=O)N2CCC(C(=O)Nc3ccc(Cl)cc3)CC2)cc1 | x | 10% | x | -16% | -8%[59 µM]
COc1ccccc1-n1nnnc1SCC(=O)NCC1CCCO1 (centres undefined) | 8% | 26% | 1% | -10% | 56µM*
CCC1(c2ccc(F)cc2)NC(=O)N(CC(=O)Nc2cc(C)on2)C1=O (centres undefined) | 4% | 31% | 9% | -1% | 0%[59 µM]
O=C1C=C(O)c2c(O)cc(O)c(O)c2C1=O | x | u | x | 1.6µM* | x
CCOC1=C/C(=C/c2c(N)n3nc(CC(=O)N4CCCC4)sc3nc2=O)C=CC1=O | x | 12% | -21%[57.1 µM] | -25% | 79µM*
